# Measured values published in the supplement of paper PMC9334596.
# Where “and” joins values, the source holds several entries; their conditions need not be identical. Equal values may be shown once. In all, about 5,300 compounds were measured (“PER2::LUC luminescence relative to vehicle control”: median about 0.96, highest 2% from about 1.3 on). The full list was thinned out, with the highest values kept by preference.
# System: mPer2Luc MEF
# Assay: PER2::LUC luminescence relative to vehicle control (fold of vehicle); higher = higher PER2::LUC reporter signal
# Details: 10 µM
# Method in brief: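 Each value gives PER2::LUC luminescence as fold of vehicle control, measured with the ONE-Glo luciferase assay system in mouse embryonic fibroblasts carrying the mPer2Luc reporter. Cells grown in DMEM with 10% FBS at 37 °C and 5% CO2 were seeded at ~3000 per well in 384-well plates. Library compounds were added at 10 μM 48 h later, and readings were taken 24 h and 30 h after treatment.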
SMILES,PER2::LUC luminescence (time after treatment 24 h),PER2::LUC luminescence (time after treatment 30 h)
CCOc1ccc2nc(S(N)(=O)=O)sc2c1,1.19,1.28
CC(C)(C)c1ccc(-c2nc3ccccc3[nH]2)cc1,0.03,0.034
O=c1cc(-c2ccccc2)oc2cc(O)c(O)cc12,1.41,1.47
Cn1c2ncnc-2c(O)n(C)c1=O,1.14,1.18
CCOc1ccc(C(=O)c2ccc(OC)c(O)c2O)cc1,0.983,0.916
O=c1cc(-c2ccc(O)cc2)oc2cc(O)cc(O)c12,0.595,0.545
NC(=O)c1cccc(N)c1,1.1,1.01
COc1ccc(CNC(=O)c2sc3nc(C)cc(C)c3c2N)cc1,0.953,0.979
Cc1nc2ccccc2n1Cc1ccc(Cl)cc1,0.361,0.307
CN(NC(=O)CC(=O)NN(C)C(=S)c1ccccc1)C(=S)c1ccccc1,1.68,1.1
O=[N+]([O-])c1cc(C(F)(F)F)cc([N+](=O)[O-])c1NNC(=S)Nc1ccc(F)cc1,0.67,0.671
O=c1cc(-c2ccccc2)oc2c(O)c(O)ccc12,0.582,0.632
O=C(O)/C=C/c1ccc(O)c(O)c1/C(=C\c1ccc(O)c(O)c1)C(=O)O,1.15,1.02
O=C[C@H](O)[C@H]1OC(=O)[C@@H](O)[C@H]1O,1.14,0.922
Nc1nc(=O)c2c([nH]1)NCC(CNc1ccc(C(=O)N[C@@H](CCC(=O)O)C(=O)O)cc1)=N2,1.06,0.985
O=C1c2ccccc2C(=O)C1c1ccc(Br)cc1,0.477,0.974
O=C(Nc1cccc(Cl)c1)c1ccccn1,1.65,1.48
N=C(N)c1ccc(N)cc1,0.971,1.01
Nc1ccc(NC(=O)c2ccc(C(F)(F)F)cc2)nc1,1.01,0.976
C[C@@H]1O[C@@H](O[C@@H]2[C@@H](O)[C@H](O)[C@@H](CO)O[C@H]2c2c(O)cc(O)c3c(=O)cc(-c4ccc(O)cc4)oc23)[C@H](O)[C@H](O)[C@H]1O,1.04,0.979
c1nc(CC2CCNCC2)c[nH]1,0.32,0.4
CC1=CC(=O)C(C(C)C)=C/C1=N/OC(=O)c1ccccc1C,1.11,0.994
COc1ccc(/C=C/C(=O)c2ccc(O)cc2O)cc1,1.51,1.56
"CC(Cc1ccccc1)Nc1ncnc2c1ncn2C1OC(CO)C(O)C1O (single isomer, unassigned; (-))",0.925,0.965
O=C(O)c1c[nH]c(=O)cn1,1.08,0.999

SMILES,PER2::LUC luminescence (time after treatment 24 h),PER2::LUC luminescence (time after treatment 30 h)
CN(C)[C@@H]1c2onc(OCc3ccccc3)c2C(=O)[C@@]2(O[Si](C)(C)C(C)(C)C)C(=O)C=CC[C@@H]12,0.723,0.75
CC(=O)OCC(=O)[C@@]12OC3(CCCC3)O[C@@H]1C[C@H]1[C@@H]3CCC4=CC(=O)C=C[C@]4(C)[C@@]3(F)[C@@H](O)C[C@@]12C,0.828,1.13
CCCC1(C)C(C#N)(C#N)C1(C#N)C#N,1.15,1.04
N=C(N)SCc1ccc(CSC(=N)N)s1,1.01 and 0.976,1.01 and 0.977
CCN(CC)CCOc1ccc(Cc2ccccc2)cc1,0.811,0.893
CCCOc1ccc(C(=O)OCCN(CC)CC)cc1N,1.03,0.962
O=C(/C=C/c1ccc(O)cc1)c1ccc(O)cc1O,1.24,1.41
C=C1C[C@@]23CC[C@H]4[C@@](C)(CCC[C@@]4(C)C(=O)O)[C@@H]2CC[C@]1(O)C3,0.886,1.12
COc1nccnc1NS(=O)(=O)c1ccc(N)cc1,1,1.97
COc1cc(Nc2nc3c(s2)CCCC3c2ccc(F)cc2)ccc1-n1cnc(C)c1 (stereo unspecified),1.05,1.02
O=Cc1ccc2cccc(O)c2n1,1.1,0.962
O=c1c(O)c(-c2ccccc2O)oc2cc(O)cc(O)c12,0.983,0.996
C[C@@H](O)CCCCn1c(=O)c2c(ncn2C)n(C)c1=O,0.991,0.943
CCOC(=O)C1=Cc2ccc(C(F)(F)C(F)(F)F)cc2N=C(N)C1,1.07,1.05
Nc1nc2ccc(OC(F)(F)F)cc2s1,1.26 and 0.999,1.5 and 1.06
C=CC1=C(C)C2=CC3=NC(=C(CC(=O)O)C4=NC(=C(C)C4=C(O)O)C=c4[nH]c(c(C)c4CC)=CC1=N2)C(CCC(=O)O)C3C (stereo unspecified),0.911,0.984
CC12CCc3occc3C1CCC13CC(=O)C(CCC12)C3 (stereo unspecified),0.996,0.94
N=C(N)NC(=O)c1nc(Cl)c(N)nc1N,1.32,1.12
O=C(O[C@H]1[C@H](Oc2ccccc2COC(=O)C2(O)C=CCCC2=O)O[C@H](CO)[C@@H](O)[C@@H]1O)c1ccccc1 (stereo partly specified),0.824,0.676
O=C(O)/C=C/C=C/c1ccc2c(c1)OCO2,1.07,1.03
C=CC[C@@H]1[C@H](O)CC[C@@]2(C)[C@H]1CC[C@@H]1[C@@H]2CC[C@]2(C)[C@@H]([C@H](C)CCCC(C)C)CC[C@@H]12,0.994,0.987
COc1ccc(-c2oc3ccccc3c(=O)c2OC)cc1,0.987,1.2
CC(C)(O)c1ccc2c(c1)ncn2-c1cccc(-c2ccccc2C#N)c1,0.829,0.89
COC(=O)[C@@H]1OC(=O)C2OC23[C@@]1(C)CCC1[C@@]2(C)CCC(=O)C(C)(C)C2C[C@@H](OC(C)=O)[C@]13C (stereo partly specified),0.9,0.921
COc1cc(O)c(C(=O)/C=C/c2ccccc2)c(OC)c1,0.907,0.937

SMILES,PER2::LUC luminescence (time after treatment 24 h),PER2::LUC luminescence (time after treatment 30 h)
O=C1/C(=C/c2cc(Br)c(O)c(Br)c2)COC/C1=C\c1cc(Br)c(O)c(Br)c1,0.259,0.258
Cc1cccc(Oc2nc3c(C)cccn3c(=O)c2C=C(C#N)c2nc3ccccc3s2)c1,1,1.04
O=C(O)Cc1cccc(OCCCN(Cc2cccc(C(F)(F)F)c2Cl)CC(c2ccccc2)c2ccccc2)c1,1.4,1.47
COc1cc(C)c(/C=C/C(C)=C/C=C/C(C)=C/C(=O)O)c(C)c1C,1.82,2.04
Nc1nc(Nc2ccc3c(c2)CCC(N2CCCC2)CC3)nn1-c1cc2c(nn1)-c1ccccc1CCC2 (stereo unspecified),0.438,0.375
N[C@](CCCCB(O)O)(CCN1CCCCC1)C(=O)O,1.07,1.08
Cc1ncc([N+](=O)[O-])n1C,1.13,0.998
CC[N+](CC)(CC(=O)Nc1c(C)cccc1C)Cc1ccccc1,0.988,0.901
COc1cc(C(=O)O[C@H]2C[C@@H]3CC[C@]2(C)C3(C)C)ccc1O,1.15,1.19
COc1c2c(cc3occ(-c4ccc5c(c4)OCO5)c(=O)c13)OC(C)(C)C=C2,0.833,0.876
CC1=C(/C=C/C(C)=C/C=C/C(C)=C\CO)C(C)(C)CCC1,1.08,1.03
FC(F)(F)c1ccccc1-n1ccnc1,0.975,0.907
COc1ccc2cc([C@H](C)C(=O)O)ccc2c1,0.987 and 1.09 and 0.7,0.972 and 0.822 and 0.852
CC(C)CCC[C@@H](C)[C@H]1CC[C@H]2[C@@H]3CC=C4CC(=O)CC[C@]4(C)[C@H]3CC[C@]12C,1.42,1.09
COc1ccc(/C=C/C(=O)c2cc(O)ccc2O)cc1,0.754,0.827
O=c1cc(-c2cc(O)c(O)c(O)c2)oc2cc(O)cc(O)c12,0.957,0.941
C#CCN(C)Cc1ccccc1,0.93 and 0.871,0.955 and 0.95
Cc1ccc(O)cc1Nc1ccnc(Nc2cccc(C(N)=O)c2)n1,1.05,1.02
O=C(Nc1cccc(C(F)(F)F)c1)Nc1cc(Cl)ccc1C(=O)O,1.07,1
COc1cccc(-c2cc(=O)c3cc(OC)ccc3o2)c1,1.22,1.49
O=C(OOC(=O)c1ccccc1)c1ccccc1,1.2,0.843
Cc1ccccc1CNc1ncnc2c1ncn2[C@@H]1O[C@H](CO)[C@@H](O)[C@H]1O,1.35,1.28
N#Cc1cc(-c2ccnc(Nc3ccc(N4CCOCC4)cc3)n2)ccc1OC1CCOCC1,0.507,0.584
COc1cc(OC)c2c(OC)c(-c3ccc4c(c3)OCO4)c(=O)oc2c1,1.02,1.21
N[C@@H](C(=O)N[C@@H]1C(=O)N2C(C(=O)O)=C(CSc3cn[nH]n3)CS[C@H]12)c1ccc(O)cc1,1,0.912

SMILES,PER2::LUC luminescence (time after treatment 24 h),PER2::LUC luminescence (time after treatment 30 h)
O=C(/C=C/C=C/c1ccc2c(c1)OCO2)N1CCCCC1,1.5,1.42
CC(=O)OC[C@@]1(O)C[C@@]23CC[C@@H]4c5ccoc5CC[C@@]4(C)[C@@H]2CC[C@@H]1C3,1.05,1.06
O=C(c1ccc(OCCCc2c[nH]cn2)cc1)C1CC1,1.09 and 1.51,1.33 and 1.29
O=c1cccc2ccc(O)c(O)c2c1O,0.987,0.83
Cn1c([N+](=O)[O-])cnc1COC(N)=O,1.15,1.27
CN1c2ccccc2C(=O)N2CCc3c([nH]c4ccccc34)C21 (stereo in doubt),0.589,0.628
COc1ccc(-c2cc(=O)c3c(OC(C)=O)cc(OC(C)=O)cc3o2)cc1,1.25,1.3
OCC1OC(n2cnc3c(NC4CCCCC4)ncnc32)C(O)C1O (stereo unspecified),0.986,1.02
O=C(O)c1cc(=O)c2cc(Cl)ccc2[nH]1,0.977,0.883
c1ccc2c3c([nH]c2c1)[C@H]1[C@@H]2CC[C@@H]([C@@H]4CCCN[C@@H]42)N1CC3,1.23,1
CC1(C)CC(NC(=O)C(=O)Nc2ccc(Br)cc2)CC(C)(C)N1,0.875,0.928
CC(C)=CCC[C@@H](C)[C@H]1CC[C@@]2(C)C3=C(CC[C@]12C)[C@@]1(C)CC[C@H](O)C(C)(C)[C@@H]1CC3,1.06,0.995
O=C(O)CCc1c(C(=O)O)[nH]c2cc(Cl)cc(Cl)c12,1.03,0.901
CC1(C)C2CCC1(C)C(O)C2 (stereo unspecified),1.1,0.997
CCN1C[C@H](C)n2c(c(O)c3c(=O)n(Cc4ccc(F)c(Cl)c4)nc(C(=O)NC)c32)C1=O,1.29,1.16
CSc1ccc(OCc2ncc([N+](=O)[O-])n2C)cc1,1.41,1.31
CC(C)(O)c1ccccc1Cc1ccccc1,0.709,1.18
COc1ccc(-c2ccc3cc(C(=O)O)ccc3c2)cc1C12CC3CC(CC(C3)C1)C2,1.49,1.86
COc1ccc(C(=O)/C=C/c2ccccc2)cc1,1.25,1.28
CNC(=O)c1cc(Oc2ccc(NC(=O)Nc3ccc(Cl)c(C(F)(F)F)c3)cc2)ccn1,0.556 and 0.486,0.816 and 0.513
C/C1=C2N=C(/C=C3N=C(/C(C)=C4\[N-]C(C(CC(N)=O)C4(C)CCC(=O)NCC(C)OP(=O)([O-])OC4C(CO)OC(n5cnc6cc(C)c(C)cc65)C4O)C4(C)N=C1C(CCC(N)=O)C4(C)CC(N)=O)C(CCC(N)=O)C\3(C)C)C(CCC(N)=O)C/2(C)CC(N)=O.[CH3-].[Co+3] (stereo unspecified),1.07,1.03
O[C@H]1CCN2Cc3ccccc3N=C12,0.987,0.932
COc1ccc(S(=O)(=O)Nc2ccccc2CN(C)C/C=C/c2ccc(Cl)cc2)cc1,1.02 and 0.909,0.939 and 0.913
